# Source: PubChem BioAssay
# ELG1 genotoxic = induces genotoxicity in HEK293T cells with luciferase-tagged ELG1 | 1.3% of 330,000 active | HEK293T ELG1-luciferase reporter, luminescence, 16 h | Potency, µM (doses to about 46 µM), for the others: at the highest dose activity change, positive = activation, actives largely listed as activators; note: % of control where 0% means no effect; nearly all actives have a fitted effect of over 60% in size
#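 HEK293T cells expressing luciferase-tagged ELG1 were treated with compound or DMSO for 16 hr at 37°C. Luciferase activity was then read after 30 min with ONE-Glo at room temperature; rising signal flags genetic stress.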
# NPC1 promoter act = NPC1 promoter activation; 2.4% of 320,000 active; Huh7 NPC1 promoter luciferase reporter, 24 h; Potency, µM (highest dose often 9.22 µM), for the others: at the highest dose activation, actives largely listed as activators; AID 485313; note: % of control where 0% means no effect; nearly all actives have a fitted effect of over 60% in size
#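 Huh7 reporter cells (NPC1 promoter driving luciferase) are dosed with compound for 24 h at 37 °C, 5% CO2; luciferase detection reagent is then added and luminescence measured after 10 min at ambient temperature.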
# Rab9 prom act = Rab9 promoter activation; Potency, µM (top dose mostly 9.22 µM), without a hit: top-dose activation, negative = inhibition, most hits filed as activators; 2.8% of 320,000 active; Huh7 Rab9 promoter-luciferase reporter, luminescence, 24 h; note: % of control where 0% means no effect; nearly all actives have a fitted effect of over 60% in size
#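 Luciferase signal after 10 min detection reagent at ambient indicates Rab9 promoter upregulation; stably transfected Huh7 cells were treated 24 h with compound in DMSO at 37 °C, 5% CO2.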
# FLuc modulator = counter-screen for miR-21 project: firefly luciferase inhibitors or activators; P08659; Potency, µM (top dose mostly 57.5 µM), inactives show at the highest dose activity change, negative = inhibition, hits mostly inhibitors; purified FLuc, Km substrates, luminescence inhibition; 6.9% of 360,000 active;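 note: plate controls were vehicle for no effect and reference inhibitor for full effect; nearly all actives have a fitted effect of over 55% in size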
# Target sequence (P08659 whole entry, looked up): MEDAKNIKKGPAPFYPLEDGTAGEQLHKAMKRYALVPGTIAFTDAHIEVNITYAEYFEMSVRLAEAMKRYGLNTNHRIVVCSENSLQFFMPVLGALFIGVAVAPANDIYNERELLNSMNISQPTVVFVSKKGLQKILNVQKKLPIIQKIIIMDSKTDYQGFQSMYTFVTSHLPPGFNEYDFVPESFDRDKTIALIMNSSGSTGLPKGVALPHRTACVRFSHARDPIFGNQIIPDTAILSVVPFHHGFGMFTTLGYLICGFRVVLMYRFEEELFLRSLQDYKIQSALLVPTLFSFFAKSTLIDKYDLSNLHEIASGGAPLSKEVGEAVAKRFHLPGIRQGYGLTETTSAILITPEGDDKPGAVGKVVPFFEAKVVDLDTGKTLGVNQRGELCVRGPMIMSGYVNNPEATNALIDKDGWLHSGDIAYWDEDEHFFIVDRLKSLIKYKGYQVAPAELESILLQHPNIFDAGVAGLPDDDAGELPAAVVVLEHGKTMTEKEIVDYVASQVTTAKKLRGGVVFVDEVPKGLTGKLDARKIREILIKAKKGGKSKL
#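 Biochemical qHTS of compounds, final roughly 60 µM downward over six points, against 10 nM purified firefly luciferase using Km concentrations of substrates (10 uM D-luciferin, 10 uM ATP) in Tris acetate pH 7.5 buffer; luminescence output.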
# ELG1 DNA repair = ELG1-dependent DNA repair inhibition | 2.3% of 330,000 active | AID 504467 | HEK293T ELG1-luciferase reporter, luminescence, 16 h; DNA damage induced by 5-fluorouridine | Potency, µM (titrated, usually from 46.1 µM), inactives show top-dose activity change, negative = inhibition, usual class: inhibitors; note: % is set by controls: 0 for no effect and ±100 for the full control effect; nearly all actives have a fitted effect of over 55% in size
#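 Step one: seed 2,000 cells per well. Step two: pin-transfer compound or DMSO alongside 5-fluorouridine. Step three: incubate 16 hr, 37 °C, 5% CO2. Step four: add ONE-Glo, wait 30 min, read luminescence.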
# SMN2 splice up = increases expression of the SMN2 splice variant. AID 1458. 2.8% of 210,000 active. Potency, µM (doses to about 46.1 µM), for inactives: at the highest dose activity change, positive = activation, most hits filed as activators. HEK293 SMN2-luciferase splicing reporter, luminescence, 30-36 h; note: % of control where 0% means no effect; nearly all actives have a fitted effect of over 55% in size
#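 HEK293 cells carry an SMN2 minigene-luciferase reporter in which exon 7 inclusion puts luciferase in frame. Cells were seeded at 2000 cells/well, attached for 10-12 hours, then exposed to compounds for 30-36 hours at 37C before ONE-Glo luminescence.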
# * hit, by the source's call; ? = inconclusive; nt = no result given; [ ] = another dose, or the depositor's remark. Most compounds without a hit are left out; they make up all but 9.2% or so of the library. Calls come from the whole dose curve; as a rule, active = well fitted curve in the direction sought with a large enough effect; inconclusive = small, poorly fitted or top-dose-only effect, or another doubt; inactive = no such curve, though single readings can be large; an effect the other way counts as inactive or inconclusive. Potency is the fitted concentration of half-maximal effect.
SMILES,ELG1 genotoxic,NPC1 promoter act,Rab9 prom act,FLuc modulator,ELG1 DNA repair,SMN2 splice up
Cn1cccc1-c1nc2ccc(NC(=O)c3cccs3)cc2[nH]1,?,0%,3%,?,?,41%
COc1ccc(-c2cnnc(N/N=C/c3ccc(O)c(OC)c3)n2)cc1,7%,-19%,-4%,1.2µM*,21µM*,13µM*
O=C(Nc1cccc(-c2csc(-c3ccccc3)n2)c1)c1cccs1,-12%,4%,-1%,11µM*,0%,-23%
c1cncc(-c2csc(NCc3ccco3)n2)c1,15%,22%,25%,?,?,21%
COc1ccc(/C=C/C(=O)O)cc1S(=O)(=O)N1CCCC1,0%,-7%,5%,11%,5%,nt
COc1cc2cc(CN(Cc3cccnc3)C(=O)Nc3ccccc3)c(=O)[nH]c2cc1OC,-2%,-9%,-10%,-15%,7.3µM*,8%
Nc1ccc(-c2nc3c(Cl)cc(N)cc3[nH]2)cc1,-4%,-26%,-13%,21µM*,0%,-26%
CCOC(=O)c1ccc(NC(=O)N2CCCCCC2)cc1,5.8µM*,1.1µM*,1.8µM*,8.5µM*,?,nt
O=C(COc1ccccc1)Nc1cccc(-c2ccc(N3CCOCC3)nn2)c1,2.3µM*,1.8µM*,1.3µM*,1.9µM*,?,nt
CN(Cc1ccc(C(C)(C)C)cc1)C(=O)C1CSC2(C)CCC(=O)N12 (stereo not drawn),-2%,-2%,-15%,1%,?,nt
Cc1noc(C)c1C(=O)Nc1sc2c(c1C(N)=O)CCCCC2,-1%,10%,-5%,?,?,3%
O=C(NCc1ccco1)c1ccc2c(c1)N(Cc1ccc(F)cc1)C(=O)c1ccccc1S2=O (stereo not drawn),nt,nt,nt,-6%,nt,-7%
Cc1cccc(NC(=O)c2ccccn2)c1C,16%,?,3.5µM*,?,?,0%
O=C(CSc1nncs1)Nc1ccc2c(c1)OCCO2,15µM*,?,?,?,?,18%
CCOC(=O)C1(Cc2ccccc2C)CCCN(C(=O)c2ccc3nccnc3c2)C1 (stereo not drawn),-23%,0%,11%,-8%,23µM*,nt
O=[N+]([O-])c1cccc(CSc2nc3ccccc3[nH]2)c1,7%,17%,27%,?,?,-15%[1.84 µM]
CC1CCc2c(sc3ncnc(NCCN4CCOCC4)c23)C1 (stereo not drawn),4%,-5%,-2%,-10%,-3%,nt
CC(=O)c1cccc(NC(=O)N2CCCc3ccccc32)c1,6%,9%,12%,?,?,0%
CN(Cc1ccccc1)c1ncnc2ccc(Br)cc12,-15%,-1%,0%,0%,18µM*,?
COc1ccc(COC(=O)c2[nH]c3c(c2C)C(=O)CC(c2ccc(OC)c(OC)c2)C3)cc1 (stereo not drawn),nt,nt,nt,-4%,nt,-52%
COC(C(=O)Nc1ccnn1C1CCN(Cc2nccs2)CC1)c1ccccc1 (stereo not drawn),2%,-1%,0%,3%,3%,nt
COc1cccc(Nc2ncnc3sccc23)c1,15%,?,?,17µM*,?,nt
COc1ccc(/C=N/Nc2nonc2N)cc1OC,0%,0%,-6%,?,?,23%
O=C(Nc1ccc2c(c1)CCC2)c1cc(F)cc(F)c1,?,2.5µM*,1.4µM*,3µM*,?,nt
C(=N\n1cnnc1)/c1ccc2c(c1)OCCO2,4%,1%,-2%,-17%,12%,13%
SMILES,ELG1 genotoxic,NPC1 promoter act,Rab9 prom act,FLuc modulator,ELG1 DNA repair,SMN2 splice up
COc1ccc(C2=NOC(C)(c3nnc(-c4ccc(F)cc4)o3)C2)cc1 (stereo not drawn),6%,1%,-5%,-5%,?,nt
Cc1cccc(-c2nc(S(=O)(=O)c3ccc(Cl)cc3)c(N3CCCCCC3)o2)c1,nt,nt,nt,0%,nt,-2%
COC(=O)c1cccc(NC(=O)NC(=O)c2ccccc2Cl)c1,?,1.3µM*,0.35µM*,11µM*,?,nt
COc1ccc(NC(=O)c2cc(C)on2)cc1,?,2.8µM*,2.8µM*,21µM*,?,11µM*
COc1ccc(-c2cc3ccc(OCc4nn[nH]n4)cc3oc2=O)cc1OC,2%,-1%,-7%,15µM*,13%,15%
COC(=O)c1ccc(COc2ccc3ccc(=O)oc3c2)o1,11%,14%,19%,-19%,?,nt
COc1ccc(NC(=O)OC(C)C)cc1,?,2µM*,2.2µM*,12µM*,?,11µM*
COc1ccc(C(=O)CCc2nc3ccccc3s2)cc1,15%,15%,0%,19µM*,?,13%
CC(=O)N1CCN(c2csc3ccc(Br)cc3c2=O)CC1,nt,nt,nt,15µM*,nt,nt
COc1ccc(N2CCN(C(=O)CSc3nnc(-c4cc5ccccc5cc4O)n3C)CC2)cc1,-20%,-4%,-3%,-5%,11µM*,-53%
Cc1cccc(/C=N/Nc2ccc3ccccc3n2)c1,0.23µM*,?,?,0.076µM*,?,-36%
CC1=CC2=NC(=O)/C(=C\c3cc(C)n(-c4ccccc4)c3C)C(=N)N2O1,-2%,1%,0%,5.4µM*,-1%,2%[1.84 µM]
CCOc1ccc(C(=O)Nc2cc(C)on2)cc1OCC,12%,-1%,1%,3%,0%,-3%
COc1ccc(-c2c(C)nn3c4c(cnc23)C(=O)CC(c2ccc(C)cc2)C4)cc1 (stereo not drawn),nt,nt,nt,-5%,nt,4%
COc1ccc(/C=C/C(=O)N2CCC(c3nc4ccccc4o3)CC2)cc1OC,nt,nt,nt,-3%,nt,nt
O=C(Nc1ccc2c(c1)CCC2)c1cccc(F)c1,8.2µM*,3.2µM*,1.4µM*,5.4µM*,?,11µM*
CCOC(=O)CSC1=NC(=O)/C(=C\c2ccc(Cl)cc2)S1,?,-20%,-8%,11µM*,22%,nt
CCOC(=O)N1CCN(C(=O)c2ccc3nc(-c4ccccc4)c(-c4ccccc4)nc3c2)CC1,-10%,-3%,-1%,3%,23µM*,nt
Cc1ccc(S(=O)(=O)n2c(C)nc3ccccc32)cc1,2%,-6%,3%,2%,-1%,nt
COc1ccc(-n2c(C)cc(C3=NNC(=NC4CC4)SC3)c2C)cc1,?,-2%,0%,5.4µM*,?,4µM*
O=S(=O)(c1ccc(N2CCN(Cc3ccc4c(c3)OCO4)CC2)nc1)N1CCOCC1,-10%,-4%,-2%,-1%,?,-32%
O=C(Nc1cccc(S(=O)(=O)N2CCCCC2)c1)c1ccc2ccccc2n1,2%,-2%,14%,?,-12%,-23%
